PubChem BioAssay AID1063 (University of Pittsburgh Molecular Library Screening Center, 2008)
About 18,000 (9%) of roughly 200,000 compounds were called active. Cut-off read from the data, not from the text of the source: active = inhibition above about 50%; inactive = the rest. The entries come from a sample that favours actives as a whole.

Test: Leishmania major promastigote growth inhibition, primary screen (AID 1063);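 note: promastigotes grown with compound for 44 hours at 28 °C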
Conditions: Leishmania major promastigotes, resazurin fluorescence viability; at 10 µM; stronger effect = higher value

Row | Structure (SMILES) | inhibition
1 | COc1ccc(C2NC(=S)NC3=C2CCc2ccccc23)cc1OC (stereo not drawn) | 57.7% (active)
2 | CC(=O)NC(NC(=S)Nc1c(C)n(C)n(-c2ccccc2)c1=O)C(Cl)(Cl)Cl (stereo not drawn) | -10.3% (inactive)
3 | O=C1CCCC2=C1C(c1cccs1)CC(=O)N2c1ccc(F)cc1 (stereo not drawn) | 4.07% (inactive)
4 | CCC(C(=O)Nc1ccc(C(C)C)cc1)c1ccccc1 (stereo not drawn) | -1.77% (inactive)
5 | COc1ccc(Br)cc1CN1CCN(C(=O)c2cccc(OC)c2OC)CC1 | 0.16% (inactive)
6 | Cc1cc(C)c(C#N)c(SCC(=O)Nc2ccccc2)n1 | -5.68% (inactive)
7 | O=C(NCc1ccccc1Cl)C1CCCO1 (stereo not drawn) | -3.01% (inactive)
8 | CCC1CCCCN1C(=O)CSc1nc2c(c(=O)n(C)c(=O)n2C)n1C (stereo not drawn) | -6.11% (inactive)
9 | O=C(Nc1ccncc1)c1ccccc1[N+](=O)[O-] | 11.9% (inactive)
10 | Cc1ccc(-c2cn(S(=O)(=O)c3cccc([N+](=O)[O-])c3)nc2N)cc1 | 3.16% (inactive)
11 | CCOc1cc(NC(=S)NCc2ccco2)c(OCC)cc1NC(=O)c1ccco1 | -3.82% (inactive)
12 | CN(C)S(=O)(=O)c1cccc(C(=O)Nc2cccnc2)c1 | -3.68% (inactive)
13 | Cc1c(Cl)cccc1NC(=S)NCc1ccc2c(c1)OCO2 | 81.5% (active)
14 | O=C1CCCCC(=O)c2ccccc2N1 | 0.26% (inactive)
15 | CCN(CC)S(=O)(=O)c1ccc2[nH]cc(C(=O)NCCc3ccccc3)c(=O)c2c1 | 7.93% (inactive)
16 | O=C(NCCN1CCOCC1)[C@H](Cc1ccccc1)N1C(=O)c2ccccc2C1=O | -3.08% (inactive)
17 | O=C(c1ccc(Cl)c(Cl)c1)N1CCCC1 | -4.87% (inactive)
18 | CNC(=S)N1CCC(NC(=O)C(Cc2ccc(F)cc2)NC(C)=O)CC1 (stereo not drawn) | -5.13% (inactive)
19 | Cc1cc(NC(=O)CCC2COc3ccccc3O2)no1 (stereo not drawn) | -5.57% (inactive)
20 | CCc1ccc(-n2c(=S)sc3c(=O)n(-c4ccccc4OC)c(=S)[nH]c32)cc1 | -0.77% (inactive)
21 | Cc1cc(C)c(S(=O)(=O)NCCCN2CCOCC2)cc1Br | 94.6% (active)

Row | Structure (SMILES) | inhibition
22 | O=C(c1ccccc1)c1ccc(OCC(O)CN2CCCC2)cc1 (stereo not drawn) | 31.6% (inactive)
23 | NC(=O)COc1ccc(NC(=O)c2ccccc2-c2ccccc2)cc1 | 10.2% (inactive)
24 | O=C(CSc1nnc(-c2cccs2)n1-c1ccccc1)NCc1ccco1 | 7.53% (inactive)
25 | C=CCn1c(SCc2c(C(=O)OC)sc(N)c2C(=O)OC)nnc1-c1ccc(Cl)cc1 | 50.9% (active)
26 | COc1cc(/C=C(\C#N)C(=O)Nc2ccc3ccccc3c2)c([N+](=O)[O-])cc1OC | -8.56% (inactive)
27 | Cc1nn2cc(-c3ccc(Cl)cc3)cnc2c1Br | -2.01% (inactive)
28 | CNC(=S)Nc1ccc([N+](=O)[O-])cc1 | 6.53% (inactive)
29 | CC1CCCCC1NC(=O)/C(C#N)=C/C=C/c1ccccc1[N+](=O)[O-] (stereo not drawn) | 69% (active)
30 | Cc1ccc(N=C2NC(=O)c3cccc([N+](=O)[O-])c32)cc1 | -1.43% (inactive)
31 | COc1cc(CN2CCNC(=O)C2CC(=O)NCCc2ncccc2C)cc(OC)c1 (stereo not drawn) | -4.29% (inactive)
32 | COc1cc2nc(CN(C)Cc3ccc(F)cc3)[nH]c(=O)c2cc1OC | 9.19% (inactive)
33 | O=C(CN1CCN(C2CCCCC2)CC1)Nc1ccccc1N1CCCCC1 | 10.2% (inactive)
34 | COc1ccc(NC(C(=O)Nc2cccc(C(C)=O)c2)c2ccccc2)cc1 (stereo not drawn) | 94.4% (active)
35 | COCC1CCCN(Cc2cn[nH]c2-c2cc3ccccc3o2)C1 (stereo not drawn) | 11.4% (inactive)
36 | CCN(CC(=O)NCCc1ccccc1)S(=O)(=O)c1ccc(C)cc1 | 48% (inactive)
37 | C/C(=N\Nc1nc(N2CCOCC2)nc(N2CCOCC2)n1)c1ccc([N+](=O)[O-])cc1 | 7.51% (inactive)
38 | COc1ccc(O)c(C(=O)c2cnc3c(c2)c(-c2ccc(F)cc2)c(C#N)c(=O)n3C)c1 | 52.4% (active)
39 | CSCCC(NC(=O)c1cc([N+](=O)[O-])cc([N+](=O)[O-])c1)c1nc2ccccc2[nH]1 (stereo not drawn) | 96.8% (active)
40 | CC1CC(C)CN(S(=O)(=O)c2ccc(C(=O)NN3CCOCC3)cc2)C1 (stereo not drawn) | 6.29% (inactive)
41 | CCOC(=O)Nc1ccc(NC(=O)OCC)cc1 | -2.26% (inactive)
42 | COc1cc(SC#N)ccc1N=Cc1c(C)[nH]n(-c2ccc(C)cc2)c1=O | 100% (active)

Row | Structure (SMILES) | inhibition
43 | CC(C)n1c(-c2ccncc2)n[nH]c1=S | -1.76% (inactive)
44 | Cc1ccc(NC(=S)N(CCCN2CCC(C)CC2)Cc2ccco2)cc1 | 37.4% (inactive)
45 | C=CCn1cc(-c2cccc(C(F)(F)F)c2)cc(C#N)c1=O | 10.4% (inactive)
46 | CC(C)c1ccc(N2CCN(C(=O)c3ccccc3NC(=O)/C=C(\C(=O)O)c3ccccc3)CC2)cc1 | 100% (active)
47 | CCOc1ccc(/C=N/Nc2nncc(-c3ccccc3)n2)cc1OC | -2.97% (inactive)
48 | Cc1nc2ccc(C(=O)N3CCN(c4ccccc4)CC3)cc2s1 | -9.02% (inactive)
49 | CCOC(=O)NNC(=O)c1ccc(Cl)cc1 | -5.24% (inactive)
50 | CCOc1ccc(NC(=O)NNC(=O)c2ccc(Cl)cc2Cl)cc1 | -5.16% (inactive)
51 | CC(Sc1cccc[n+]1[O-])C(=O)Nc1cccc(S(=O)(=O)N2CCOCC2)c1 (stereo not drawn) | -4.48% (inactive)
52 | Oc1ccc(/C=N/Nc2ccc(C(F)(F)F)cn2)cc1O | 95.4% (active)
53 | Cc1ccc(S(=O)(=O)N2CCOCC2)cc1NC(=O)CSc1nnc(N)s1 | -4.64% (inactive)
54 | Cc1ccc(C(=O)NCC(=O)O)s1 | -10.9% (inactive)
55 | Cc1cccc(OCC(O)CN2CCN(CCN3C(=O)c4cccc5cccc(c45)C3=O)CC2)c1C (stereo not drawn) | 99.9% (active)
56 | O=C(N/N=C/c1ccc([N+](=O)[O-])cc1)c1c[nH]c2ccccc12 | 2.8% (inactive)
57 | CCOc1ccc(S(=O)(=O)n2ccnc2)c2ccccc12 | -5.02% (inactive)
58 | CC(=O)c1ccc(N2CCN(S(=O)(=O)c3c(C)[nH]c(=O)[nH]c3=O)CC2)cc1 | -5.88% (inactive)
59 | CCOC(=O)/C=c1\s/c(=C\c2ccc(C#N)cc2)c(=O)n1CC(=O)Nc1cccc(C)c1C | -1.97% (inactive)
60 | O=C(Nc1cccn(Cc2ccccc2Cl)c1=O)NC1CCCCC1 | 17.9% (inactive)
61 | Cc1cccn2c(CN(C)C3CCCc4ccccc43)c(C(=O)N3CCOCC3)nc12 (stereo not drawn) | 7.87% (inactive)
62 | Cc1cc(NS(=O)(=O)c2ccc(NC(=S)NC(=O)c3ccc(F)cc3Cl)cc2)no1 | 48.3% (inactive)
63 | C=Cn1c(C(=O)O)ccc1-c1ccc(OC)cc1 | -4.56% (inactive)
